Bioassay records (PubChem BioAssay)
APEX1 inh: APE1 (human) endonuclease inhibition | P27695 | recombinant APE1, TAMRA/BHQ-2 abasic DNA cleavage fluorescence | Potency, µM (titrated, usually from 65.8 µM), without a hit: at the top dose activity change, negative = inhibition, usual class: inhibitors | hit rate 0.35% among 350,000 | AID 2517;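 further: plate controls were vehicle for no effect and reference inhibitor for full effect; nearly all actives have a fitted effect of over 55% in size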
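Endonuclease cleavage of a quenched abasic-site DNA duplex (50 nM) by APE1 (0.75 nM) was tracked by TAMRA dequenching. Compounds were preincubated with enzyme 15 min at room temperature; data normalized to buffer-only and DMSO wells plus NSC13755 control.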
BLM inh: blocks DNA unwinding by human BLM helicase. hit rate 0.2% among 350,000. P54132. recombinant BLM DNA unwinding, fluorescence dequenching. Potency, µM (top dose mostly 56.1 µM), inactives show at the highest dose activity change, negative = inhibition, hits mostly inhibitors;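 further: plate controls were vehicle for no effect and no enzyme for full effect; nearly all actives have a fitted effect of over 35% in size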
FEN1 inhibitor: human FEN1 inhibition; Potency, µM (doses to about 114 µM), inactives show top-dose activity change, negative = inhibition, hits mostly inhibitors; P39748; hit rate 0.35% among 390,000; Recombinant FEN1 flap cleavage, fluorescence, 15 min; further: nearly all actives have a fitted effect of over 65% in size
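Reaction started by adding substrate (50 nM final) to 10 nM enzyme after 15 min room-temperature compound preincubation. Reads at 0 and 15 min, with data normalized and fitted to a four-parameter Hill equation.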
RECQ1 inh: blocks DNA unwinding by human RECQ1; P46063; RECQ1 DNA unwinding, red fluorescence kinetic read; Potency, µM (top dose mostly 57.3 µM), for the others: at the top dose activity, negative = inhibition, most hits filed as inhibitors; hit rate 0.54% among 240,000; AID 2549;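 further: plate controls were vehicle for no effect and no enzyme for full effect; nearly all actives have a fitted effect of over 30% in size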
Target sequence (P46063 whole entry, looked up): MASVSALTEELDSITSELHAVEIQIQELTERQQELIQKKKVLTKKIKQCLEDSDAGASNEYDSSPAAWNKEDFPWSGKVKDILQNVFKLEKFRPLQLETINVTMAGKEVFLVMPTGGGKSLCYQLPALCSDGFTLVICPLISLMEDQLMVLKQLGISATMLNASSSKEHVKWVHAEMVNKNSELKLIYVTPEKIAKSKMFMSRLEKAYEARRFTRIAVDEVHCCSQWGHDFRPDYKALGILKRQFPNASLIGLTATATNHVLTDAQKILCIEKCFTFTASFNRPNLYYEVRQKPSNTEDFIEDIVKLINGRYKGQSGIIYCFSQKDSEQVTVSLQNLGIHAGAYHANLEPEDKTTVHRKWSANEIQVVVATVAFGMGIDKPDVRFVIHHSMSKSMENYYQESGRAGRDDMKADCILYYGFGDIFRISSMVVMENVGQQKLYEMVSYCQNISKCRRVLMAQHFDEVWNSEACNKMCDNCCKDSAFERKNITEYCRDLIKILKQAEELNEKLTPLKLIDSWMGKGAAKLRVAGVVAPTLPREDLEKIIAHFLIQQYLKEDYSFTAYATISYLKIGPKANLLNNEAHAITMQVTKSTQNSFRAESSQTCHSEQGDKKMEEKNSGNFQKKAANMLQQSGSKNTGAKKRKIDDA
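RECQ1T1 50 nM; forked duplex (20 bp + 30-nt ss tails) 200 nM, ATP 2 mM final; pH 8.0, 2 mM MgCl2, 2.5 ug/ml poly(dI-dC); 15 min compound preincubation; discontinuous kinetic read over 2 h at RT.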
TDP1 inh: blocks human tyrosyl-DNA phosphodiesterase 1 | Q9NUW8 | recombinant TDP1, AlphaScreen DNA substrate cleavage | Potency, µM (highest dose often 130 µM), for inactives: at the top dose activity change, negative = inhibition, usual class: inhibitors | hit rate 0.28% among 350,000; further: nearly all actives have a fitted effect of over 40% in size
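Recombinant E. coli-expressed Tdp1 (1 nM) preincubated with compound 15 min at RT, then 5'-biotin/3'-phosphotyrosine-FITC DNA substrate (15 nM) added for 5 min. AlphaScreen beads (10 ug/ml) added, 10 min RT; tyrosine-FITC cleavage read as signal loss.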
Active calls of the source: *; i = inactive; ? = inconclusive; . = not tested or not shown; ! = repeats disagree; [ ] = dose if it differs, or a comment. Most compounds without a hit are left out; they make up all but 0.92% or so of the library. The call rests on the fitted dose curve; in most records, active means well fitted curve in the direction sought with a large enough effect; inconclusive means small, poorly fitted or top-dose-only effect, or another doubt; inactive means no such curve, though single readings can be large; an effect the other way counts as inactive or inconclusive. Unless noted, on the % scale 0 is the no-effect control and ±100 the full control effect; potency means the concentration at half of the fitted maximal effect.

SMILES | APEX1 inh | BLM inh | FEN1 inhibitor | RECQ1 inh | TDP1 inh
CN1C(=O)C(=CN2CCN(C(=O)c3ccco3)CC2)C(=O)N(C)C1=S | 21.2% | 2.3% | 0.0% | -10.6% | 0.0%
Cc1ccccc1N1C(=O)/C(=C/c2ccco2)C(=O)NC1=S | 0.0752µM* | 0.891µM* | . | . | .
CC[C@H]1[C@@H]2C[C@H]3[C@@H]4N(C)c5ccccc5[C@]45C[C@@H](C2[C@H]5O)N3[C@@H]1O (stereo partly specified) | 1.5%[21 µM] | . | . | . | .
Cc1cc(C=C2C(=O)N(C)C(=S)N(C)C2=O)c(C)n1-c1cccnc1 | -4.3% | 17.8µM* | 4.9% | -3.5% | 0.6%
O=C1NC(=O)C(=Cc2coc3ccccc3c2=O)C(=O)N1 | -1.1% | -3.6% | -18.8% | 10.2% | -2.3%
CC1(C)S[C@@H]2[C@H](N)C(=O)N2[C@H]1C(=O)O | 16.8% | . | . | . | .
Cc1cc(/C=C2\C(=O)NC(=O)N(c3ccc(F)cc3)C2=O)c(C)n1-c1cccc(C(=O)O)c1 | 4.9% | -2.6% | -5.7% | 2.6% | 0.0%
N#CC1=C(N)Oc2c(c(=O)oc3ccccc23)C1c1ccc([N+](=O)[O-])o1 (stereo unspecified) | 35.5µM* | -3.1% | 50.1µM* | i | ?
C[C@]12C=CC(=O)C=C1CC[C@@H]1[C@@H]2CC[C@]2(C)OC(=O)CC[C@@H]12 | 19.0% | . | . | . | .
C[C@H]1CC[C@]2(NC1)O[C@H]1C[C@H]3[C@@H]4CC[C@H]5C[C@@H](O[C@@H]6O[C@H](CO)[C@H](O[C@@H]7O[C@H](CO)[C@@H](O)[C@H](O[C@@H]8OC[C@@H](O)[C@H](O)[C@H]8O)[C@H]7O[C@@H]7O[C@H](CO)[C@@H](O)[C@H](O)[C@H]7O)[C@H](O)[C@H]6O)CC[C@]5(C)[C@H]4CC[C@]3(C)[C@H]1[C@@H]2C | -3.4% | . | . | . | .
CC(C)(O)[C@@H]1[C@H]2OC(=O)[C@@H]1[C@]1(O)C[C@H]3O[C@]34C(=O)O[C@H]2[C@]14C | 0.7% | . | . | . | .
CCCCn1c(N)c(C(=O)NCCN2CCOCC2)c2nc3ccccc3nc21 | -9.3% | -0.5% | -10.1% | -20.8% | 2.1%
COc1cc2c(cc1OC)-c1c(OC)c(OC)c(OC)c3ccnc(c13)C2=O | ? | 0.5% | 10µM* | -18.9% | 0.0%
CCCC1C(C#N)=C(N)Oc2c1c(=O)oc1ccccc21 (stereo unspecified) | ? | -5.0% | 9.5% | -4.5% | -0.2%
CCCCN1C(=O)/C(=C\c2ccco2)C(=O)N(CCc2ccccc2)C1=O | ? | ? | 56.2µM* | 31.6µM* | 10.7%
Cc1cc(C)cc(N2C(=O)NC(=O)/C(=C\C=C\c3ccco3)C2=O)c1 | 12.3% | 1.8% | -13.4% | 14.1µM* | -1.9%
O=C(O[C@@H]1Cc2c(O)cc(O)cc2O[C@@H]1c1cc(O)c(O)c(O)c1)c1cc(O)c(O)c(O)c1 | 0.891µM* | -4.9% | . | 3.16µM* | .
O=C1NC(=O)C(=C/C=C/c2coc3ccc(Br)cc3c2=O)C(=O)N1 | ? | -13.9% | . | 35.5µM* | 0.0%
CC(C)c1ccc(N2C(=O)NC(=O)/C(=C/C=C/c3ccco3)C2=O)cc1 | ? | -21.4% | ? | ? | 0.0%
COc1cc(CC2(CCc3ccncc3)C(=O)NC(=O)NC2=O)cc(OC)c1OC | 9.6% | -6.7% | 0.0% | i | 2.8%
Cc1cc(/C=C2/C(=O)NC(=O)N(C)C2=O)c(C)n1-c1ccccc1 | -7.8% | -6.0% | -3.4% | i | -2.7%
CCCCN1C(=O)/C(=C/c2ccc(N(C)C)cc2)C(=O)N(Cc2ccco2)C1=O | ? | ? | ? | 28.2µM* | 6.0%
ClC1=C(Cl)C(Cl)(C2(Cl)C(Cl)=C(Cl)C(Cl)=C2Cl)C(Cl)=C1Cl | 11.2µM* | -8.1% | . | ? | -6.2%
[O]=[Sb]([OH])([OH])[c]1ccccc1 | . | . | 50.1µM* | . | ?
COC[C@H]1OC(=O)c2coc3c2[C@@]1(C)C1=C(C3=O)C2CCC(=O)[C@@]2(C)C[C@H]1OC(C)=O (stereo partly specified) | ? | 2.5% | 13.4µM*! | 35.5µM* | 11.8%[56.1 µM]
SMILES | APEX1 inh | BLM inh | FEN1 inhibitor | RECQ1 inh | TDP1 inh
Cc1cc(/C=C2\C(=O)NC(=O)N(c3ccccc3F)C2=O)c(C)n1-c1cc(C(=O)O)cc(C(=O)O)c1 | 10.6µM* | 44.2% | ? | . | .
CCNC1(c2cccs2)CCCCC1=O (stereo unspecified) | 5.3%[21 µM] | . | . | . | .
CCC12CCN(CC3CC3)CC1Oc1c(C)cccc12 (stereo unspecified) | 7.5% | . | . | . | .
O=C(Nc1cc[c]([Sb](=[O])([OH])[OH])cc1)c1ccccc1 | . | . | 39.8µM* | . | .
N/C(=N\N=C/c1ccc(-c2ccc(O)c(C(=O)O)c2)o1)N[N+](=O)[O-] | 7.94µM* | 51.9% | 50.1µM* | 12.6µM* | 2.82µM*
O=S(=O)(Oc1ccc(Cl)cc1)c1ccccc1 | 11.1% | -4.8% | . | -0.5% | ?
ClC1=C(Cl)[C@]2(Cl)[C@@H]3[C@H]4C[C@H]([C@@H]5O[C@H]45)[C@@H]3[C@@]1(Cl)C2(Cl)Cl | 4.0% | . | . | . | .
CCC12CCN(Cc3ccc(F)cc3)CC1Oc1c(O)cccc12 (stereo unspecified) | 19.6% | . | . | . | .
CCOP(=S)(OCC)Oc1nc(Cl)c(Cl)cc1Cl | 26.6% | -2.1% | -4.4% | -3.0% | 50.1µM*!
Oc1cc[c]([Hg][Cl])cc1 | . | 4.3% | . | . | .
Oc1c(Cl)cc(Cl)cc1Cl | -3.0% | . | . | ? | 5.9%
O=C1NC(=O)N(Cc2ccc(F)cc2)C(=O)/C1=C\C=C\c1ccco1 | ? | ? | ? | 28.2µM* | .
OCC[n+]1c2ccccc2nc2ccc(N3CCOCC3)cc21 | -8.7% | ? | 3.4% | 12.6µM* | 6.2%
CCOc1ccc(N2C(=O)/C(=C/c3ccco3)C(=O)NC2=S)cc1 | 21.2µM* | ? | ? | . | .
CCN(CC)c1ccc(/C=C2\C(=O)NC(=O)N(Cc3ccco3)C2=O)cc1 | ? | 3.6% | ? | ? | -14.0%
CCOC(=O)CC(SP(=O)(OC)OC)C(=O)OCC (stereo unspecified) | 0.7% | . | . | -0.2% | .
CCCCn1c(NC(=O)c2ccc(Br)o2)c(C(=O)OCC)c2nc3ccccc3nc21 | 5.6% | 22.4µM* | -15.7% | -0.6% | 0.0%
COC[C@H]1OC(=O)c2coc3c2[C@@]1(C)C1=C(C3=O)[C@H]2CCC(=O)[C@@]2(C)C[C@H]1OC(C)=O | -9.1% | 0.5% | . | 12.6µM* | 13.2%[56.1 µM]
C#CCOCCOCCOCCNc1nc(N2CCN(C(=O)CCCCCCCCCCNC(=O)[C@H]([C@@H](C)CC)n3cc(CCCCN=C(N)N)nn3)CC2)nc(N2CCN(C(=O)CCCCCCCCCCNC(=O)[C@H](CO)n3cc(CCCCCN)nn3)CC2)n1 | ? | . | 25.1µM* | . | 14.9%
Cc1cccc(N2C(=O)NC(=O)/C(=C\c3ccc4c(c3)CCCN4Cc3ccccc3)C2=O)c1 | 10.9% | -24.0% | -18.3% | 31.6µM* | 5.5%
